Active and inactive are the calls of the source. Rule for the calls: active = hit-call score of the fitted dose curve at least 0.9, where 1 is the maximum; inactive = score below 0.9.
Experiments:
Settings in all cases: mRNA level, 48 h; actives raise or lower the signal
[1] = read-out: CYP4A11 (gene 1579); assay: LTEA_HepaRG_CYP4A11: Life Technologies and Expression Analysis (LTEA) Assay for CYP4A11 using HepaRG (AID 2283486)
In short: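 Readout is CYP4A11 mRNA induction or suppression (qRT-PCR, ACTB/GAPDH/POLR2A normalization) in human HepaRG cells after 48 h chemical treatment, concentrations to 100 uM in 0.5% DMSO, fitted bidirectionally against vehicle.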

[2] = read-out: Cytochrome P450 3A4 (Homo sapiens) (UniProt P08684); assay: LTEA_HepaRG_CYP3A4: Life Technologies and Expression Analysis (LTEA) Assay for CYP3A4 using HepaRG (AID 2283487)
In short: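 CYP3A4 transcript measured by TaqMan qRT-PCR and normalized to three housekeeping genes after 48 h chemical exposure of human HepaRG cells. Top concentration 100 uM, half-log steps, 0.5% DMSO vehicle; gain or loss fitted against DMSO baseline.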

[3] = read-out: DNA damage-inducible transcript 3 (DDIT3), DDIT3 (gene 1649); assay: LTEA_HepaRG_DDIT3: Life Technologies and Expression Analysis (LTEA) Assay for DNA damage-inducible transcript 3 (DDIT3) using HepaRG (AID 2283488)
In short: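 DDIT3 transcript was quantified by qRT-PCR with ACTB/GAPDH/POLR2A normalization after 48 h chemical treatment of differentiated HepaRG cells in 0.5% DMSO. Dosing was eight-point, half-log, top 100 uM, duplicate wells. Curves fitted bidirectionally versus DMSO.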

[4] = read-out: Pro-epidermal growth factor (Homo sapiens) (UniProt P01133); assay: LTEA_HepaRG_EGF: Life Technologies and Expression Analysis (LTEA) Assay for Epidermal growth factor (EGF) using HepaRG (AID 2283489)
In short: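 EGF expression changes in human HepaRG cells are scored by bidirectional fitting relative to 0.5% DMSO controls. Chemicals are tested at eight half-log concentrations up to 100 uM for 48 h in serum-free induction medium.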

[5] = read-out: Early growth response protein 1 (EGR1) transcription factor, EGR1 (gene 1958); assay: LTEA_HepaRG_EGR1: Life Technologies and Expression Analysis (LTEA) Assay for Early growth response protein 1 (EGR1) transcription factor using HepaRG (AID 2283490)
In short: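 EGR1 expression change in human HepaRG after 48 h chemical exposure, assessed by housekeeping-normalized qRT-PCR; concentration-response up to 100 uM, fitted in both directions against DMSO controls.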

[6] = read-out: Ezrin (EZR), EZR (gene 7430); assay: LTEA_HepaRG_EZR: Life Technologies and Expression Analysis (LTEA) Assay for Ezrin (EZR) using HepaRG (AID 2283491)
In short: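 HepaRG, 48 h chemical exposure, 8-pt half-log series from 100 uM, 0.5% DMSO vehicle, duplicates. Read-out: EZR mRNA by TaqMan qRT-PCR (Fluidigm array), housekeeping-normalized; bidirectional curve fit vs DMSO baseline.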

[7] = read-out: Cytochrome P450 3A7 (Homo sapiens) (UniProt P24462); assay: LTEA_HepaRG_CYP3A7: Life Technologies and Expression Analysis (LTEA) Assay for CYP3A7 using HepaRG (AID 2283492)
In short: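 Cells were thawed, plated, cultured 48 h, then treated for a further 48 h with chemicals (eight-point half-log series from 100 uM, 0.5% DMSO). RNA was isolated and CYP3A7 expression quantified by qRT-PCR normalised to ACTB, GAPDH and POLR2A.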

[8] = read-out: CYP3A5 (gene 1577); assay: LTEA_HepaRG_CYP3A5: Life Technologies and Expression Analysis (LTEA) Assay for CYP3A5 using HepaRG (AID 2283493)
In short: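 mRNA levels were quantified by qRT-PCR on Fluidigm arrays and normalized to three housekeeping genes. Differentiated HepaRG cells received 48 h exposure (top 100 uM, half-log steps, 0.5% DMSO vehicle, duplicate); bidirectional fitting versus DMSO.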

[9] = read-out: Cytochrome P450 4A22 (Homo sapiens) (UniProt Q5TCH4); assay: LTEA_HepaRG_CYP4A22: Life Technologies and Expression Analysis (LTEA) Assay for Cytochrome P450 4A22 (CYP4A22) using HepaRG (AID 2283495)
In short: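 Cryopreserved HepaRG cells, plated and cultured 48 h, then switched to serum-free induction medium and treated 48 h (duplicates, up to 100 uM, half-log steps, 0.5% DMSO). Expression change of CYP4A22 was fitted bidirectionally against vehicle.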

[10] = read-out: Cytochrome P450 7A1 (Homo sapiens) (UniProt P22680); assay: LTEA_HepaRG_CYP7A1: Life Technologies and Expression Analysis (LTEA) Assay for Cytochrome P450 7A1 (CYP7A1) using HepaRG (AID 2283496)
In short: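 HepaRG, 48 h exposure, 8-pt half-log series from 100 uM, 0.5% DMSO vehicle, duplicates. Readout: TaqMan qRT-PCR mRNA vs three housekeeping genes; bidirectional curve fit against DMSO baseline.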

[11] = read-out: Glutathione S-Transferase (GSTA2), GSTA2 (gene 2939); assay: LTEA_HepaRG_GSTA2: Life Technologies and Expression Analysis (LTEA) Assay for Glutathione S-Transferase (GSTA2) using HepaRG (AID 2283497)
In short: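 Oxidative-stress marker GSTA2 is quantified by TaqMan qRT-PCR in HepaRG cultures treated 48 h across an eight-point range to 100 uM. Expression is normalized to endogenous controls and compared with 0.5% DMSO vehicle.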

[12] = read-out: Glutamate-cysteine ligase catalytic (GCLC), GCLC (gene 2729); assay: LTEA_HepaRG_GCLC: Life Technologies and Expression Analysis (LTEA) Assay for Glutamate-cysteine ligase catalytic (GCLC) using HepaRG (AID 2283498)
In short: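 Oxidative-stress marker GCLC is measured as mRNA change in human HepaRG liver cells after 48 h chemical treatment in 0.5% DMSO, eight concentrations from 100 uM. Activity is fitted bidirectionally against vehicle.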

[13] = read-out: Glutamate-cysteine ligase regulatory (GCLM), GCLM (gene 2730); assay: LTEA_HepaRG_GCLM: Life Technologies and Expression Analysis (LTEA) Assay for Glutamate-cysteine ligase regulatory (GCLM) using HepaRG (AID 2283500)
In short: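 GCLM expression quantified by qRT-PCR, normalized to three housekeeping genes, after 48 h chemical treatment of HepaRG cells in duplicate at 8 concentrations (top 100 uM, half-log steps, 0.5% DMSO). Changes fitted both directions against vehicle.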

[14] = read-out: Glutathione S-transferase M3 (GSTM3), GSTM3 (gene 2947); assay: LTEA_HepaRG_GSTM3: Life Technologies and Expression Analysis (LTEA) Assay for Glutathione S-transferase M3 (GSTM3) using HepaRG (AID 2283501)
In short: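 Changes in GSTM3 expression, an oxidative-stress marker, were scored by bidirectional curve fitting against 0.5% DMSO vehicle. Human HepaRG cultures received chemicals for 48 h in duplicate, highest concentration 100 uM with half-log dilutions.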

[15] = read-out: Heat shock 70 kDa protein 1 (HSPA1A), gene 3303; assay: LTEA_HepaRG_HSPA1A: Life Technologies and Expression Analysis (LTEA) Assay for Heat shock 70 kDa protein 1 (HSPA1A) using HepaRG (AID 2283502)
In short: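 HSPA1A expression measured by qRT-PCR with ACTB/GAPDH/POLR2A normalization; curves fitted in both directions relative to DMSO vehicle. Exposure: 48 h in HepaRG cells, duplicate 8-point half-log series from 100 uM, 0.5% DMSO, serum-free induction medium.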

[16] = read-out: Hypoxia-inducible factor 1-alpha (Homo sapiens) (UniProt Q16665); assay: LTEA_HepaRG_HIF1A: Life Technologies and Expression Analysis (LTEA) Assay for Hypoxia-inducible factor 1 (HIF1A) Trancription factor using HepaRG (AID 2283503)
In short: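 HIF1A transcript level read by qRT-PCR (ACTB, GAPDH, POLR2A normalization) after 48 h chemical exposure of HepaRG cultures. Eight half-log concentrations, top 100 uM, 0.5% DMSO vehicle, duplicates; bidirectional curve fit against DMSO baseline.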

[17] = read-out: 3-Hydroxy-3-Methylglutaryl-CoA Synthase 2 (HMGCS2), HMGCS2 (gene 3158); assay: LTEA_HepaRG_HMGCS2: Life Technologies and Expression Analysis (LTEA) Assay for 3-Hydroxy-3-Methylglutaryl-CoA Synthase 2 (HMGCS2) using HepaRG (AID 2283504)
In short: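 Expression of HMGCS2 in human HepaRG liver cells is measured by qRT-PCR 48 h after dosing (highest 100 uM, half-log series, 0.5% DMSO). Values come from bidirectional concentration-response fitting with DMSO as baseline.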

[18] = read-out: HGF (gene 3082); assay: LTEA_HepaRG_HGF: Life Technologies and Expression Analysis (LTEA) Assay for Hepatocyte Growth Facto (HGF) using HepaRG (AID 2283505)
In short: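 Gain or loss of HGF mRNA in human HepaRG liver cells after 48 h chemical exposure; eight concentrations up to 100 uM with 0.5% DMSO vehicle, quantified by TaqMan qRT-PCR.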

[19] = read-out: growth arrest and DNA damage 45 (GADD45G), GADD45G (gene 10912); assay: LTEA_HepaRG_GADD45G: Life Technologies and Expression Analysis (LTEA) Assay for growth arrest and DNA damage 45 (GADD45G) using HepaRG (AID 2283499)
In short: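 Human hepatic HepaRG line treated 48 h with chemicals (eight concentrations, half-log steps from 100 uM); transcript induction or repression of GADD45G scored by qRT-PCR versus DMSO vehicle.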

Measured: AC50

Hypoxia-inducible factor 1-alpha (Homo sapiens), sequence (Q16665 whole entry, looked up): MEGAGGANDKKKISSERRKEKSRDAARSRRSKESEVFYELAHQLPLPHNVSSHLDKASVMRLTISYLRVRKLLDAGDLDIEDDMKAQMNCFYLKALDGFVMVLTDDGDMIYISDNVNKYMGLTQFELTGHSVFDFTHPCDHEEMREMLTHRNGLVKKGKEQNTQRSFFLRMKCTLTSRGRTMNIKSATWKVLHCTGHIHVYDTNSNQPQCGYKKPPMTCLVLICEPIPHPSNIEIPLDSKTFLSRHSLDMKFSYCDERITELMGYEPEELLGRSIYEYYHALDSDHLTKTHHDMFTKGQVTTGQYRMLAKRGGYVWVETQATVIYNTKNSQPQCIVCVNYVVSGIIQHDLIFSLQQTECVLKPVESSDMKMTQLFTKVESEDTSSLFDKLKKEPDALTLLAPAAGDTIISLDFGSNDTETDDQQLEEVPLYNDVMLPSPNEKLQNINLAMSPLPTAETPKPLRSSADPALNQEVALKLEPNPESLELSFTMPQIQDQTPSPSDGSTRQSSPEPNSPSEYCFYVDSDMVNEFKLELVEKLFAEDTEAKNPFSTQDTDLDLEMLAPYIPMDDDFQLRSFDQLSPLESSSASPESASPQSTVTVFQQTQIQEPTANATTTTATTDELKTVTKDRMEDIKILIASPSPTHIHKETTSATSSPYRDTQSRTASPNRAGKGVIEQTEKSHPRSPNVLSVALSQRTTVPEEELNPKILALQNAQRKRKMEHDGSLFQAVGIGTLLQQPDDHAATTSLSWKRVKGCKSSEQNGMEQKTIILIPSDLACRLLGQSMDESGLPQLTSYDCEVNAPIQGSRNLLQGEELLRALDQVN
Cytochrome P450 3A7 (Homo sapiens), sequence (P24462 whole entry, looked up): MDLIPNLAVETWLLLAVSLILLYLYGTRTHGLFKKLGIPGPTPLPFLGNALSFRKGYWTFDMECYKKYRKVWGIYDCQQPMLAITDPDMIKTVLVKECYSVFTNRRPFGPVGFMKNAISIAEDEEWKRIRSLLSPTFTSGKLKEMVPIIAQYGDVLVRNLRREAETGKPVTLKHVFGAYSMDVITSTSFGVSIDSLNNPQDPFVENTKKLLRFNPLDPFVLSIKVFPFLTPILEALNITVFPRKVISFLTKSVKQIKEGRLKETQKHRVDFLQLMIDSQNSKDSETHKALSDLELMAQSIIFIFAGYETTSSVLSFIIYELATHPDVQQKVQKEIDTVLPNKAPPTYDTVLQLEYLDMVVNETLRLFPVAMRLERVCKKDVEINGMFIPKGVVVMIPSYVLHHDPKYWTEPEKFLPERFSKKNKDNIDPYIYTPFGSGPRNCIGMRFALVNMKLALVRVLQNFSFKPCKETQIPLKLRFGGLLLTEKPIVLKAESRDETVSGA
Cytochrome P450 3A4 (Homo sapiens), sequence (P08684 whole entry, looked up): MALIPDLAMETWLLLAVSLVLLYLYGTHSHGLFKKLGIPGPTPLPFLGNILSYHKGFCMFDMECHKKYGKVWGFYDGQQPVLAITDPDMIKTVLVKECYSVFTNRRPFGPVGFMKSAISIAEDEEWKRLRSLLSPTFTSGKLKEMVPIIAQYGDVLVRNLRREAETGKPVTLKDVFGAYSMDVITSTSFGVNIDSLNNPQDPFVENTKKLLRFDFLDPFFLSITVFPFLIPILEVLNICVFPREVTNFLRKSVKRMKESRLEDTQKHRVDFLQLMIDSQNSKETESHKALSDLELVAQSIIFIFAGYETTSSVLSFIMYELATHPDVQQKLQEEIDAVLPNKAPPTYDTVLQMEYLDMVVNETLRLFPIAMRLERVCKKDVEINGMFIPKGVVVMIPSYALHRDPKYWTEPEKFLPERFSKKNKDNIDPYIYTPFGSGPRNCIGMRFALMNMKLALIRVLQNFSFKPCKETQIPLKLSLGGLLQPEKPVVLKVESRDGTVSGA

CCCCc1nc2cccnc2n1Cc1ccc(-c2ccccc2-c2nnn[nH]2)cc1
active: [2] 16 µM | [7] 13.7 µM | [10] 26.6 µM
not listed: [19]
inactive: all other assays above

C/C=C/C=C/C(=O)O
active: [12] 0.256 µM
not listed: [4] | [9] | [10]
inactive: all other assays above

NCCOCCOCCN
not listed: [15] | [19]
inactive: all other assays above

Cc1cc(Cc2ccc(N)c(C)c2)ccc1N
active: [2] 4.94 µM | [4] 50 µM | [7] 10.8 µM | [10] 5.09 µM
not listed: [15] | [19]
inactive: all other assays above
